Test [1] concerns Wnt5a (protein binding on small-molecule microarray). The experiment in a line: Wnt5a binders on small-molecule microarray, primary screen, biophysical, 635/667 nm fluorescence (AID 1142).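 Note: fluorescence read at 667 nm with signal to noise per printed feature.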 Conditions: 635 nm fluorescence, higher = more signal.
The nature of test [2]: cell viability in Huh7 cells, primary screen, cytotoxicity control for HCV replication inhibitor project, CellTiter-Glo luminescence, basal, 48 h (AID 1143).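 Note: Huh7 hepatoma cells carrying a hepatitis C replication reporter with no stimulus; test concentration not given here.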 The conditions noted are these: Huh7 HCV replicon, higher = more signal, called active from +8 up or from −8 down. (In general: Cellular ATP, detected with luciferase, serves as a proxy for viable cell number.)
Test [3] can be described thus: P. aeruginosa biofilm formation inhibitors, primary screen, PAO1 strain, BacTiter-Glo luminescence, LB-PBS (AID 1144). The conditions noted are these: 12 h, higher = more signal.
The nature of test [4]: CREB reporter modulators without forskolin, primary screen, cell-based, PC12, CRE-LacZ reporter, unstimulated (AID 1145). The conditions noted are these: no forskolin, luminescence, 4.5 h, higher = more signal, called active from +8 up or from −8 down.
A short description of test [5]: CREB reporter modulators under forskolin, primary screen, cell-based, PC12, CRE-LacZ reporter, forskolin-stimulated (AID 1146).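 Note: PC12 cells with 6xCRE LacZ reporter stimulated by forskolin 10 µM; beta-galactosidase reporter signal reflecting CREB driven transcription.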 Conditions: luminescence, 4.5 h, higher = more signal, called active from +8 up or from −8 down.
Test [6] concerns the target Streptavidin (Streptomyces avidinii) (UniProt P22629). The test can be described thus: streptavidin binders on small-molecule microarray, primary screen, artefact control for SMM compound annotation, biophysical, 635/667 nm fluorescence (AID 1147).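 Note: signal reflects streptavidin binding to arrayed compounds as a control protein.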 Conditions: streptavidin binding, higher = more signal.
A short description of test [7]: small-molecule binders of probe aInhba, primary screen, biochemical, small-molecule microarray, 635/667 nm fluorescence (AID 1148).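 Note: score merges 667nm spot fluorescence with signal-to-noise for antibody binding to printed compounds.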 The conditions noted are these: higher = more signal.
Test [8] deals with Torsin-1A (Homo sapiens) (UniProt O14656). The test can be described thus: torsin A binders from cell lysate, primary screen, small-molecule microarray, wild-type, 635/667 nm (AID 1149). The conditions noted are these: COS7 hTOR1A-WT lysate, 635 nm fluorescence, higher = more signal.
Chain of Torsin-1A (Homo sapiens) (O14656 whole entry, looked up): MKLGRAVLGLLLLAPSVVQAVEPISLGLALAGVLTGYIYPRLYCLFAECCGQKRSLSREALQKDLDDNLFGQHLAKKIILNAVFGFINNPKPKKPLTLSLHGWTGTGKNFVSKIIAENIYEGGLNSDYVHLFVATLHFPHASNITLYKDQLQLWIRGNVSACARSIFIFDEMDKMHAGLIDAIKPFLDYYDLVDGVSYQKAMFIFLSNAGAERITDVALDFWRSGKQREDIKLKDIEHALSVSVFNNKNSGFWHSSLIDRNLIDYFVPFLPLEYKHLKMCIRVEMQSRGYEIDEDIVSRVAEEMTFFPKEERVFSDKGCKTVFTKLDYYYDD
Test [9] shares this target. The experiment in a line: small-molecule binders of mutant TOR1A in lysate, primary screen, cell lysate, small-molecule microarray, COS7 lysate, 635/667 nm fluorescence (AID 1150).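 Note: score pools 667 nm emission and signal to noise measuring lysate protein binding.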 Conditions: COS7 hTOR1A mutant lysate, 635 nm fluorescence, higher = more signal.
Test [10] deals with Sonic hedgehog protein (Shh). The test can be described thus: small-molecule binders of Shh protein, primary screen, biochemical, small-molecule microarray, 635/667 nm fluorescence (AID 1151).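 Note: Shh protein binding to compounds spotted on small-molecule microarray slides; score combines spot fluorescence intensity with signal-to-noise across triplicate slides.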 Conditions: small-molecule microarray binding, 635 nm fluorescence; higher = more signal.
Test [11] can be described thus: E. coli DRC41 culture turbidity changes, primary screen, E. coli filamentation inducer project, strain DRC41, OD650, 48 h (AID 1152).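 Note: E. coli MC1000 strain DRC41 lacking acrAB efflux pump and sulA.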 The conditions noted are these: E. coli DRC41 (acrAB sulA), higher = more signal, called active from +8 up or from −8 down.
Test [12] in a line: small-molecule binders of probe aLefty1, primary screen, biochemical, small-molecule microarray, 635/667 nm fluorescence (AID 1153).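 Note: score merges spot fluorescence with signal-to-noise ratio from the scanned slide images.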 Conditions: higher = more signal.
Test [13] is described as follows: PSAC antagonists in infected red cells, primary screen, cell-based, P. falciparum Indochina, OD700, 1 h (AID 1154). The conditions noted are these: P. falciparum Indochina infected RBC osmotic lysis, higher = more signal, called active from +8 up or from −8 down.
Test [14] is described as follows: PSAC antagonists in infected red cells, primary screen, cell-based, P. falciparum Indochina, OD700, 2 h (AID 1155).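 Note: lysis reports solute entry through the parasite surface anion channel PSAC; channel blockers reduce lysis of infected cells.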 Conditions: P. falciparum Indochina infected erythrocytes, osmotic lysis OD700; higher = more signal, called active from +8 up or from −8 down.
The nature of test [15]: osmotic lysis modulators in infected erythrocytes, primary screen, PSAC antagonist project, cell-based, P. falciparum Indochina, OD700, 3 h (AID 1156). Conditions: higher = more signal, called active from +8 up or from −8 down.
Test [16] can be described thus: PSAC antagonists in infected red cells, primary screen, cell-based, P. falciparum Indochina, OD700, 18 h (AID 1157). The conditions noted are these: P. falciparum Indochina infected erythrocytes, osmotic lysis OD700, 18 h; higher = more signal, called active from +8 up or from −8 down.
Test [17] can be described thus: modulators of S6 phosphorylation in cells, primary screen, cell-based, A549, cytoblot, luminescence, serum-stimulated (AID 1158).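 Note: serum-stimulated A549 lung adenocarcinoma cells; signal is phosphorylated S6 detected by cytoblot immunostaining with HRP secondary.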 Conditions: A549 phospho-S6 cytoblot, 5 h, higher = more signal.
The target in test [18] is NADPH oxidase 2 (Homo sapiens) (UniProt P04839). The experiment in a line: NOX2-dependent H2O2 signal modulators, primary screen, NOX inhibitor project, cell-based, HEK293-NOX2, PMA-stimulated, Amplex Red fluorescence (AID 1159). Note: test concentration not given here. Conditions: 45 min, higher = more signal, called active from +8 up or from −8 down.
Chain of NADPH oxidase 2 (Homo sapiens) (P04839 whole entry, looked up): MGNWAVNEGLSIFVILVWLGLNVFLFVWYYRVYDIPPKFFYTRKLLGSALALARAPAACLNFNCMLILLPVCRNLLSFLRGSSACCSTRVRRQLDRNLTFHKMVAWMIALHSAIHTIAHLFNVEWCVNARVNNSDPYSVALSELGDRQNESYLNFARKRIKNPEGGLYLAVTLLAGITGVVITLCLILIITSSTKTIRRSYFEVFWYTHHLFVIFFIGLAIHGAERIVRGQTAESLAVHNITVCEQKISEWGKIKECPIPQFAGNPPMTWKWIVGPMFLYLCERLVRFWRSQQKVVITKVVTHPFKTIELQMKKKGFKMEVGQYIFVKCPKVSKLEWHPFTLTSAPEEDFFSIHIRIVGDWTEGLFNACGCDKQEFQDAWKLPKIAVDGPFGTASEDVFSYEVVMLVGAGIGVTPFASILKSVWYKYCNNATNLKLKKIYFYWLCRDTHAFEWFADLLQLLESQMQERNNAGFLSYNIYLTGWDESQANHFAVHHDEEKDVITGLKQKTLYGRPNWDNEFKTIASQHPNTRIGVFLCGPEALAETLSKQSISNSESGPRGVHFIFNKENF
Test [19] addresses NADPH oxidase 4 (Homo sapiens) (UniProt Q9NPH5). The experiment in a line: NOX4-dependent H2O2 signal modulators, primary screen, NOX inhibitor project, cell-based, HEK293-NOX4, tetracycline-induced, Amplex Red fluorescence (AID 1160). Conditions: 45 min, higher = more signal, called active from +8 up or from −8 down.
The target in test [20] is NADPH oxidase 5 (Homo sapiens) (UniProt Q96PH1). The test can be described thus: NOX5-dependent H2O2 signal modulators, primary screen, NOX inhibitor project, cell-based, HEK293-NOX5, Amplex Red fluorescence (AID 1161). The conditions noted are these: HEK293-NOX5, ionomycin, 45 min, higher = more signal.
Chain of NADPH oxidase 5 (Homo sapiens) (Q96PH1 whole entry, looked up): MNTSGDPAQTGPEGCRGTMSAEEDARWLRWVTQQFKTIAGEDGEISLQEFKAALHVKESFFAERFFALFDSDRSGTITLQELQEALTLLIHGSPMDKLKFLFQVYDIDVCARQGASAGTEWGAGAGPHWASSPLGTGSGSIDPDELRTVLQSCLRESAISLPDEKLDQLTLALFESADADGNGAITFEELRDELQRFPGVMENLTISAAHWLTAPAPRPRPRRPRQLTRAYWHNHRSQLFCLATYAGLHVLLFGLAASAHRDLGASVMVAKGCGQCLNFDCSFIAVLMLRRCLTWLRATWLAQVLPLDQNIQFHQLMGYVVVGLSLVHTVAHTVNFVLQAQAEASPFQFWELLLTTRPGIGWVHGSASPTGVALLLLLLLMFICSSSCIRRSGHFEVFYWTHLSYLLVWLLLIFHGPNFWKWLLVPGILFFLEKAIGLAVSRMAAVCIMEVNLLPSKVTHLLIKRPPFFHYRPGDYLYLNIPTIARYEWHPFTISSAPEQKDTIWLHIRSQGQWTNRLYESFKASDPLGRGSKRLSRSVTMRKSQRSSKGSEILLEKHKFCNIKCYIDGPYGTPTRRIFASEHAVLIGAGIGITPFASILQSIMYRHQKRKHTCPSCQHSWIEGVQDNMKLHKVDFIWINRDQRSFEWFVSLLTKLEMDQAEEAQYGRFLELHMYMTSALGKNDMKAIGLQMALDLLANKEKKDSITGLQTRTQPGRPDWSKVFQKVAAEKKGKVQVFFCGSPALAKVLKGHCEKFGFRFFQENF

Structures are written as SMILES. Calls of active or inactive are those of the source. Unless noted, the rule behind the calls is not given here.

Chain of Streptavidin (Streptomyces avidinii) (P22629 whole entry, looked up): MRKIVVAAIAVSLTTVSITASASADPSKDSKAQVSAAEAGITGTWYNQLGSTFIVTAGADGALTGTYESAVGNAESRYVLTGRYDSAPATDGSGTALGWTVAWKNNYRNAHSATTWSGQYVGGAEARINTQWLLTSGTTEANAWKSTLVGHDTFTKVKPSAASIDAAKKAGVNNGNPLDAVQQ
Chain of NADPH oxidase 4 (Homo sapiens) (Q9NPH5 whole entry, looked up): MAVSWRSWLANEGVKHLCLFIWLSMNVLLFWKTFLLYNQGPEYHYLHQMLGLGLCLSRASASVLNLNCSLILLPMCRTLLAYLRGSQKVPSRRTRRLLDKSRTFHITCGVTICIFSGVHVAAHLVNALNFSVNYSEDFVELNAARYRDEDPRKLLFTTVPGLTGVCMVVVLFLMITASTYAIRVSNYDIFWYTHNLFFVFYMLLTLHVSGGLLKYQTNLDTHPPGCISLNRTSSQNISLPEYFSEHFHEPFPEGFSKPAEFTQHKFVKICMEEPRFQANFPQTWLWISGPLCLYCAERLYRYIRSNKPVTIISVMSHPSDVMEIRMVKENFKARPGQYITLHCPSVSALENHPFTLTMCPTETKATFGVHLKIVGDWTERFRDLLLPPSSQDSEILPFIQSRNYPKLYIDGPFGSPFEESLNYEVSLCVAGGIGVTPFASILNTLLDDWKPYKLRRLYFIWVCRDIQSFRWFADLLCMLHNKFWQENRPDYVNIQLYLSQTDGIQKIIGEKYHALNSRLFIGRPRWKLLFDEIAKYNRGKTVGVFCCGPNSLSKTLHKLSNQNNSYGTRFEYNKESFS

On to `CC(C)C[C@@H]1NC(=O)[C@@H]2C[C@H](C(=O)NCCCCCCNC(=O)CS)[C@H](c3ccc(O)cc3)N2C1=O`, for which the composite z-score in test [1] is 0.841; in test [6], 0.813; in test [7] it was -0.0933; in the test with Torsin-1A (Homo sapiens) [8], 0.887; with Torsin-1A (Homo sapiens) [9] it was 1.21; in test [10], 2.21. In [12], this compound had a composite z-score of 0.197. Moreover, the z-score in [2] was -1.88 (inactive); in test [3], -0.00979 (inactive); in [4] it was -0.268 (inactive); in test [5] it was -0.439 (inactive); in test [11], 0.81 (inactive); in [13] it was 4.25 (inactive). In addition, the z-score is -0.506 (inactive) in test [14]; 0.75 (inactive) in test [15]; -1.54 (inactive) in test [16]; 0.0377 in test [17]; 0.569 (inactive) in test [18]; 0.943 (inactive) in test [19]. Further, in test [20], the z-score was -0.706.

With `COc1ccc(-c2cc3c(c(CCc4ccccc4)n2)[Si](C(C)C)(C(C)C)O[C@H]3c2ccccc2)cn1`, the composite z-score in [1] was -0.143; in test [6], 0.547; in [7], -0.0762; with Torsin-1A (Homo sapiens) [8], -0.719; with Torsin-1A (Homo sapiens) [9], -0.534; in test [10] it was 0.431. In test [12], this compound yielded a composite z-score of -0.193. Besides, the z-score in test [2] is -0.248 (inactive); in test [3], -0.113 (inactive); in test [4], 4.67 (inactive); in test [5], -0.0122 (inactive); in [11], 0.0534 (inactive); in test [13] it was 4.29 (inactive). Besides, the z-score in test [14] is 1.36 (inactive); in test [15] it was -0.449 (inactive); in [16], 0.775 (inactive); in [17], -0.643; in test [18] it was 0.947 (inactive); in test [19], 0.741 (inactive). The z-score in [20] stood at 0.0862.

For the compound `COC(=O)C1(CC(C)C)C=C2C(=C(C)C(=O)C2C)CN1` (stereo not given), the composite z-score is 0.392 in test [1]; 0.351 in [6]; 1.17 in test [7]; 0.0384 with Torsin-1A (Homo sapiens) [8]; 0.276 in the test with Torsin-1A (Homo sapiens) [9]; -0.645 in [10]. The compound also returned a composite z-score in test [12] of 1.59. For the same compound, the z-score in test [2] was -0.109 (inactive); in [3], 0.142 (inactive); in test [4] it was 0.0041 (inactive); in [5], 2.32 (inactive); in [11], -1.62 (inactive); in test [13], 0.71 (inactive). In addition, the z-score is -0.161 (inactive) in test [14]; 0.396 (inactive) in [15]; 0.421 (inactive) in [16]; -0.164 in [17]; 0.425 (inactive) in test [18]; -1.51 (inactive) in [19]. In test [20], this compound registered a z-score of -2.83.

In the case of `CCCNC(=O)[C@@]1(Sc2ccc(C)cc2)CC(=O)N(Cc2cc(C(F)(F)F)cc(C(F)(F)F)c2)[C@@H]1c1ccc(CO)cc1`, the composite z-score in test [1] is -0.139; in test [6] it was -1.08; in test [7], -0.0963; with Torsin-1A (Homo sapiens) [8], -0.11; with Torsin-1A (Homo sapiens) [9] it was -0.155; in test [10] it was -0.0508. In [12], the composite z-score is -0.193. Also, the z-score was -4.41 (inactive) in [2]; 0.503 (inactive) in test [3]; -0.554 (inactive) in test [4]; 0.448 (inactive) in test [5]; 1.63 (inactive) in test [11]; 2.74 (inactive) in [13]. Besides, the z-score in [14] was 0.285 (inactive); in test [15], 0.25 (inactive); in [16], -1.15 (inactive); in test [17] it was 2.9; in [18], 0.584 (inactive); in [19], -0.589 (inactive). The z-score in test [20] was found to be 0.207.

(Values after PubChem BioAssay.)
